Reference: the supplement of paper PMC3342239
Counter-ions that a name gives are not always drawn.

Tested on: Saccharomyces cerevisiae
Test: fraction of cells in G1 phase (DNA content, flow cytometry); higher = more cells with unreplicated DNA (G1 delay)
Settings: temperature: 30 C; YPD; BY4741 PDR5+ SNQ2+; drug added to: actively dividing cells; 4.33 h
Method: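 S. cerevisiae cultures in YPD at 30°C were treated with each drug of the Enzo FDA-approved library at 20 µg/ml (final µM given per drug). Cells were fixed after 6–7 h (S1) or 6 h (S2), or after 4.33 h for BY4741 (S3), then stained with SYTOX Green. %G1 is the Dean-Jett-Fox G1 peak area divided by the G1+G2/M peak areas, written as a fraction and averaged over at least two independent experiments. DMSO reference: mean ~0.49; >0.60 is called High G1 and <0.3876 Low G1. Scale: lower means mitotic delay.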

First: CC(=O)OCC1OC([S-])C(OC(C)=O)C(OC(C)=O)C1OC(C)=O.CC[PH+](CC)CC.[Au+] (stereo not given) [Auranofin] (29.4771 µM)
Second: CC[C@H](C)C(=O)O[C@H]1C[C@@H](C)C=C2C=C[C@H](C)[C@H](CC[C@@H]3C[C@@H](O)CC(=O)O3)[C@H]21 [Lovastatin] (49.4375 µM)
The “fraction of cells in G1 phase” value of the first is higher: 0.52 for the first, 0.402 for the second.

Going from `CC(C)C(=O)c1c(C(C)C)nn2ccccc12` [Ibudilast] (86.8386 µM) to `CC(CN1c2ccccc2Sc2ccccc21)N(C)C` (stereo not given) [Promethazine HCl] (70.317 µM), the “fraction of cells in G1 phase” value falls from 0.462 to 0.437.

Same assay, conditions: temperature: 30 C; YPD; JTY2953 pdr5 snq2 (sensitized); drug added to: actively dividing cells; 6 h

Compared with `CC(=O)OCC1OC([S-])C(OC(C)=O)C(OC(C)=O)C1OC(C)=O.CC[PH+](CC)CC.[Au+]` (stereo not given) [Auranofin] (29.4771 µM), `CC[C@H](C)C(=O)O[C@H]1C[C@@H](C)C=C2C=C[C@H](C)[C@H](CC[C@@H]3C[C@@H](O)CC(=O)O3)[C@H]21` [Lovastatin] (49.4375 µM) is lower in “fraction of cells in G1 phase” value: 0.959 for the first, 0.698 for the second.

Going from `CCC(C)(C)c1ccc(CC(C)CN2C[C@@H](C)O[C@@H](C)C2)cc1` (stereo not given in full) [Amorolfine] (62.9883 µM) to `CC(C)C(=O)c1c(C(C)C)nn2ccccc12` [Ibudilast] (86.8386 µM), the “fraction of cells in G1 phase” value rises from 0.367 to 0.698.

Compared with `COC1=C(OC)C(=O)C(CCCCCCCCCCO)=C(C)C1=O` [Idebenone] (59.0933 µM), `CCCCc1oc2ccccc2c1C(=O)c1cc(I)c(OCCN(CC)CC)c(I)c1` [Amiodarone] (30.9922 µM) is lower in “fraction of cells in G1 phase” value: 0.472 for the first, 0.388 for the second.

For `c1ccc(-c2ccc(C(c3ccccc3)n3ccnc3)cc2)cc1` (stereo not given) [Bifonazole] (64.4325 µM), the “fraction of cells in G1 phase” value was 0.474.

Same assay, conditions: temperature: 30 C; YPD; JTY2953 pdr5 snq2 (sensitized); drug added to: cultures diluted from stationary phase; 6-7 h

Going from `CC(=O)OCC1OC([S-])C(OC(C)=O)C(OC(C)=O)C1OC(C)=O.CC[PH+](CC)CC.[Au+]` (stereo not given) [Auranofin] (29.4771 µM) to `CC[C@H](C)C(=O)O[C@H]1C[C@@H](C)C=C2C=C[C@H](C)[C@H](CC[C@@H]3C[C@@H](O)CC(=O)O3)[C@H]21` [Lovastatin] (49.4375 µM), the “fraction of cells in G1 phase” value rises from 0.709 to 0.747.

Going from `c1ccc2c(CC3=NCCN3)cccc2c1` [Naphazoline HCl] (95.1108 µM) to `Nc1c2c(nc3ccccc13)CCCC2` [Tacrine HCl] (100.873 µM), the “fraction of cells in G1 phase” value rises from 0.456 to 0.541.

Compared with `CN(C)CCc1c[nH]c2ccc(C[C@H]3COC(=O)N3)cc12` [zolmitriptan] (65.9179 µM), `COc1ccc(C(=O)NCc2ccc(OCCN(C)C)cc2)cc1OC` [Itopride HCl] (55.7972 µM) is higher in “fraction of cells in G1 phase” value: 0.474 for the first, 0.501 for the second.

First: CCC(C)(C)c1ccc(CC(C)CN2C[C@@H](C)O[C@@H](C)C2)cc1 (stereo not given in full) [Amorolfine] (62.9883 µM)
Second: CC(CN1c2ccccc2Sc2ccccc21)N(C)C (stereo not given) [Promethazine HCl] (70.317 µM)
The “fraction of cells in G1 phase” value of the first is higher: 0.841 for the first, 0.204 for the second.

Going from `C[C@]12CC[C@@H]3c4ccc(O)cc4CC[C@H]3[C@@H]1CC[C@@H]2O` [Estradiol] (73.4239 µM) to `Nc1c2c(nc3ccccc13)CCCC2O` (stereo not given) [Hydroxytacrine maleate] (93.3405 µM), the “fraction of cells in G1 phase” value falls from 0.58 to 0.513.

Compared with `COCCOC(=O)C1=C(C)NC(C)=C(C(=O)OC(C)C)C1c1cccc([N+](=O)[O-])c1` (stereo not given) [Nimodipine] (47.7954 µM), `CC(C)C(=O)c1c(C(C)C)nn2ccccc12` [Ibudilast] (86.8386 µM) is higher in “fraction of cells in G1 phase” value: 0.521 for the first, 0.604 for the second.

Compared with `Clc1ccc2nsnc2c1NC1=NCCN1` [Tizanidine HCl] (78.8287 µM), `CC1Cc2ccccc2N1NC(=O)c1ccc(Cl)c(S(N)(=O)=O)c1` (stereo not given) [Indapamide] (54.6685 µM) is higher in “fraction of cells in G1 phase” value: 0.504 for the first, 0.511 for the second.

Compared with `COC(=O)Nc1nc2cc(C(=O)c3ccccc3)ccc2[nH]1` [Mebendazol] (67.7277 µM), `O=C(O)c1cc(/N=N/c2ccc(S(=O)(=O)Nc3ccccn3)cc2)ccc1O` [Sulfasalazine] (50.2008 µM) is higher in “fraction of cells in G1 phase” value: 0.352 for the first, 0.517 for the second.

Going from `CC(C)NNC(=O)c1ccncc1` [Iproniazid] (111.593 µM) to `CC(=O)Nc1ccc(OCC(O)CNC(C)C)cc1` (stereo not given) [Practolol] (75.0911 µM), the “fraction of cells in G1 phase” value rises from 0.47 to 0.506.

`COc1ncnc(NS(=O)(=O)c2ccc(N)cc2)c1OC` [Sulfadoxine] (64.4467 µM) and `Nc1cc(-c2ccncc2)c[nH]c1=O` [Amrinone] (106.838 µM) are the same in “fraction of cells in G1 phase” value: 0.474 for the first, 0.474 for the second.

Going from `CC1COc2c(N3CCN(C)CC3)c(F)cc3c(=O)c(C(=O)O)cn1c23` (stereo not given) [Ofloxacin] (55.344 µM) to `CCn1cc(C(=O)O)c(=O)c2cc(F)c(N3CCNCC3)cc21` [Norfloxacin] (62.6295 µM), the “fraction of cells in G1 phase” value falls from 0.505 to 0.455.

Going from `O=C(NCC1CCCCN1)c1cc(OCC(F)(F)F)ccc1OCC(F)(F)F` (stereo not given) [Flecainide] (42.1585 µM) to `CCCCc1oc2ccccc2c1C(=O)c1cc(I)c(OCCN(CC)CC)c(I)c1` [Amiodarone] (30.9922 µM), the “fraction of cells in G1 phase” value rises from 0.509 to 0.868.

Going from `CCCc1nc2c(C)cc(-c3nc4ccccc4n3C)cc2n1Cc1ccc(-c2ccccc2C(=O)O)cc1` [Telmisartan] (38.8627 µM) to `c1ccc(-c2ccc(C(c3ccccc3)n3ccnc3)cc2)cc1` (stereo not given) [Bifonazole] (64.4325 µM), the “fraction of cells in G1 phase” value rises from 0.543 to 0.758.

Going from `COC1=C(OC)C(=O)C(CCCCCCCCCCO)=C(C)C1=O` [Idebenone] (59.0933 µM) to `Nc1nc2c(ncn2COC(CO)CO)c(=O)[nH]1` [Ganciclovir] (78.3591 µM), the “fraction of cells in G1 phase” value falls from 0.693 to 0.451.

With `CCCCCN(C)CCC(O)(P(=O)(O)O)P(=O)(O)O` [Ibandronate] (62.65 µM) the “fraction of cells in G1 phase” value was 0.474.
